Among the test systems are RPMI-8226 leukemia; OVCAR-8 ovarian; OVCAR-5 ovarian; OVCAR-4 ovarian; SK-OV-3 ovarian; IGROV1 ovarian; OVCAR-3 ovarian; HS 578T breast; NCI/ADR-RES ovarian; T-47D breast; BT-549 breast; MDA-MB-435 melanoma; SW-620 colon; MCF7 breast; HCT-116 colon; KM12 colon; MDA-MB-468 breast; HCC-2998 colon.
Common to all, as to experiment: NCI-60 one-dose screen, 48 h (100 = growth as untreated, 0 = no growth, -100 = all killed)
Settings in all cases: 10 µM

About 83,000 compounds went through this panel and 20% of them were active in at least one assay; those are over-represented in the sample as a whole.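 Negative percent growth values reflect cell death: -40 means 40% of the cells present at the start died, and -100 means all died.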 Values without a mark were called inactive. Calls of active or inactive are those of the source. Rule for the calls: active = growth percent below 10; inactive = the rest.

As to `CC(=C(c1ccc(OCCCN(C)C)cc1)c1ccc(OCCCN(C)C)cc1)c1ccccc1`, the growth in the experiment with RPMI-8226 leukemia was -54.4% (active); with OVCAR-8 ovarian it was -72.7% (active); in the experiment on OVCAR-5 ovarian, -98.5% (active); in the experiment with OVCAR-4 ovarian, -96.9% (active); in the experiment with SK-OV-3 ovarian it was -90.3% (active); in the experiment on IGROV1 ovarian, -95% (active). Moreover, the growth in the experiment on OVCAR-3 ovarian is -93.6% (active); in the experiment with HS 578T breast, -71.2% (active); in the experiment with NCI/ADR-RES ovarian it was -98.1% (active); in the experiment with T-47D breast, -84.9% (active); in the experiment on BT-549 breast it was -69% (active); in the experiment with MDA-MB-435 melanoma, -98.1% (active). Besides, the growth in the experiment on SW-620 colon is -44.9% (active); with MCF7 breast, -82.2% (active); with HCT-116 colon, -10.4% (active); with KM12 colon it was -93% (active); with MDA-MB-468 breast it was -93.9% (active).
In the case of `COc1ccc(/C(C)=N/N=C2C(=O)N(C)c3ccc(Br)cc32)cc1S(N)(=O)=O`, the growth in the experiment on RPMI-8226 leukemia is 79.3%; in the experiment with OVCAR-8 ovarian, 27.4%; in the experiment with OVCAR-5 ovarian it was 81.4%; with OVCAR-4 ovarian it was 48.4%; in the experiment with SK-OV-3 ovarian, 58.8%; in the experiment on IGROV1 ovarian, 71.5%. Besides, the growth is 69.6% in the experiment with OVCAR-3 ovarian; 39.7% with HS 578T breast; 68.2% in the experiment with NCI/ADR-RES ovarian; 52.6% in the experiment on T-47D breast; 29.2% in the experiment on BT-549 breast; 95.9% in the experiment with MDA-MB-435 melanoma. Further, the growth was 85.7% in the experiment on SW-620 colon; 57.8% in the experiment on MCF7 breast; 74.4% in the experiment with HCT-116 colon; 97.8% in the experiment on KM12 colon; 70.2% in the experiment with MDA-MB-468 breast.
Turning to `Cc1ccc(S(=O)(=O)c2nc(-c3ccccc3)oc2S(=O)(=O)CC(=O)N2CCCC2)cc1`, the growth in the experiment with RPMI-8226 leukemia was -53.4% (active); in the experiment on OVCAR-8 ovarian, -86.7% (active); with OVCAR-5 ovarian it was -87.2% (active); with OVCAR-4 ovarian, -92.7% (active); in the experiment on SK-OV-3 ovarian, 68.4%; in the experiment on IGROV1 ovarian, 18.4%. In addition, the growth in the experiment with OVCAR-3 ovarian is -92.8% (active); with HS 578T breast it was 20.5%; in the experiment with NCI/ADR-RES ovarian, -69.5% (active); in the experiment on T-47D breast, -70.4% (active); in the experiment with BT-549 breast, -24.4% (active); with MDA-MB-435 melanoma, -99.3% (active). The growth in the experiment with SW-620 colon was -68.1% (active); in the experiment with MCF7 breast, -40.7% (active); in the experiment on HCT-116 colon, 0.73% (active); in the experiment on HCC-2998 colon it was -91.1% (active); with MDA-MB-468 breast, -91.8% (active).
As to `O=C(c1ccc(Cl)cc1)C1[C@H](c2ccc(Br)cc2)[C@@H](c2ccccc2)NC12C(=O)Nc1ccccc12` (stereo partly specified), the growth in the experiment on RPMI-8226 leukemia is -8.78% (active); in the experiment on OVCAR-8 ovarian it was 7.73% (active); with OVCAR-5 ovarian, -25.8% (active); in the experiment with OVCAR-4 ovarian, 12%; in the experiment on SK-OV-3 ovarian it was 12.7%; in the experiment with IGROV1 ovarian it was 6.67% (active). Further, the growth is -30.1% (active) in the experiment with OVCAR-3 ovarian; -8.79% (active) in the experiment on HS 578T breast; -53.1% (active) with NCI/ADR-RES ovarian; 1.59% (active) with T-47D breast; -9.62% (active) with BT-549 breast; -46.5% (active) with MDA-MB-435 melanoma. Besides, the growth is 3.46% (active) with SW-620 colon; -4.24% (active) in the experiment on MCF7 breast; 10.7% with HCT-116 colon; -39.3% (active) in the experiment on HCC-2998 colon; -3.73% (active) in the experiment on KM12 colon; -6.54% (active) with MDA-MB-468 breast.
As to `C#CCNC(=O)[C@]12CCC(C)(C)C[C@H]1C1=CC[C@@H]3[C@@](C)(CCC#N)[C@H](C(=C)C)CC[C@@]3(C)[C@]1(C)CC2`, the growth in the experiment with RPMI-8226 leukemia was 22.2%; in the experiment with OVCAR-8 ovarian it was 64.2%; in the experiment with OVCAR-5 ovarian it was 77.4%; with OVCAR-4 ovarian, 68.2%; in the experiment with SK-OV-3 ovarian, 62.6%; with IGROV1 ovarian, 71.9%. Further, the growth in the experiment on OVCAR-3 ovarian was 91.8%; in the experiment on HS 578T breast, 79.4%; in the experiment with NCI/ADR-RES ovarian, 62.5%; in the experiment with T-47D breast, 28%; in the experiment with BT-549 breast, 75.6%; in the experiment with MDA-MB-435 melanoma it was 72.2%. Besides, the growth with SW-620 colon is 74.1%; in the experiment on MCF7 breast, 34%; in the experiment with HCT-116 colon, 27.2%; in the experiment on HCC-2998 colon, 75.4%; in the experiment with KM12 colon it was 54.8%; in the experiment with MDA-MB-468 breast, 34.7%.
Regarding `CO[C@@H]1CSS[C@H]1Cn1nc(-c2ccc(Oc3ccccc3)cc2)c2c(N)ncnc21`, the growth in the experiment on RPMI-8226 leukemia is 34.3%; in the experiment with OVCAR-8 ovarian, 82.9%; in the experiment on OVCAR-5 ovarian, 82.3%; in the experiment on OVCAR-4 ovarian, 67.3%; in the experiment with SK-OV-3 ovarian it was 30.2%; in the experiment with IGROV1 ovarian, 80.4%. The growth was 104% in the experiment with OVCAR-3 ovarian; 72.6% in the experiment on HS 578T breast; 65.8% in the experiment with NCI/ADR-RES ovarian; 17.8% in the experiment on T-47D breast; 63.8% with BT-549 breast; 17.3% with MDA-MB-435 melanoma. Besides, the growth was 96.7% with SW-620 colon; 30.7% with MCF7 breast; 31.7% in the experiment on HCT-116 colon; 91.6% with HCC-2998 colon; 11.6% in the experiment with MDA-MB-468 breast.
For the compound `O=C(CS(=O)(=O)c1oc(-c2ccc(Cl)cc2)nc1S(=O)(=O)c1ccc(Cl)cc1)N1CCOCC1`, the growth with RPMI-8226 leukemia is -9.59% (active); with OVCAR-8 ovarian, 28.3%; in the experiment with OVCAR-5 ovarian it was 38.3%; in the experiment on OVCAR-4 ovarian, -8.45% (active); in the experiment on SK-OV-3 ovarian, 92.8%; in the experiment on IGROV1 ovarian, 73.5%. Also, the growth in the experiment with OVCAR-3 ovarian was 6.83% (active); in the experiment on HS 578T breast, 76%; with NCI/ADR-RES ovarian, 28.2%; in the experiment with T-47D breast it was -50.2% (active); in the experiment with BT-549 breast, 52.4%; with MDA-MB-435 melanoma it was 47%. Also, the growth is -18.3% (active) in the experiment with SW-620 colon; 11.3% in the experiment with MCF7 breast; 4.36% (active) in the experiment with HCT-116 colon; 51% with HCC-2998 colon; 55.8% with KM12 colon; -4.97% (active) in the experiment on MDA-MB-468 breast.
As for `O=C(Nc1ccc(I)cc1)Nc1nc2ccc([N+](=O)[O-])cc2s1`, the growth in the experiment on RPMI-8226 leukemia was -71.7% (active); in the experiment with OVCAR-8 ovarian it was -76.1% (active); with OVCAR-5 ovarian it was -98.4% (active); in the experiment on OVCAR-4 ovarian, -77.3% (active); in the experiment on SK-OV-3 ovarian, -69.9% (active); with IGROV1 ovarian it was -95.7% (active). In addition, the growth was -92% (active) in the experiment on OVCAR-3 ovarian; -64.9% (active) in the experiment with HS 578T breast; -88.4% (active) with NCI/ADR-RES ovarian; -85.9% (active) in the experiment on T-47D breast; -99.6% (active) with BT-549 breast; -96.1% (active) with MDA-MB-435 melanoma. The growth in the experiment with SW-620 colon is -80.4% (active); in the experiment on MCF7 breast, -93.6% (active); in the experiment with HCT-116 colon, -100% (active); in the experiment with HCC-2998 colon, -95.6% (active); in the experiment on KM12 colon it was -93.3% (active); in the experiment with MDA-MB-468 breast, -97.2% (active).
`COc1cccc(-c2ccc(/C=N/NC(=O)c3[nH]c4ccc(Br)cc4c3-c3ccccc3)o2)c1`: the growth in the experiment with RPMI-8226 leukemia is 1.18% (active); with OVCAR-8 ovarian, -16% (active); in the experiment on OVCAR-5 ovarian it was 12.3%; in the experiment on OVCAR-4 ovarian, 37.3%; in the experiment on SK-OV-3 ovarian it was 34.2%; in the experiment on IGROV1 ovarian, 32.6%. Also, the growth in the experiment with OVCAR-3 ovarian is 8.31% (active); in the experiment with HS 578T breast, -1.37% (active); in the experiment with NCI/ADR-RES ovarian it was -35% (active); in the experiment on T-47D breast, 54.7%; with BT-549 breast, 25.8%; with MDA-MB-435 melanoma, -30.7% (active). Further, the growth in the experiment on SW-620 colon is 24.6%; in the experiment with MCF7 breast it was 4.65% (active); with HCT-116 colon, -7.28% (active); with HCC-2998 colon it was 11.8%; in the experiment with MDA-MB-468 breast it was -2.92% (active).
Take `CCCCCCCCCCCCCCCCCCCC(=O)NCCc1c[nH]c2ccc(OC(=O)NOCCOCCOCCOCCOCCOCCOCCOCCOCCOCCOCCOCCOCCOCCOCCOCCOCCOCCOCCOCCOCCOCCOC)cc12`: the growth was -29.5% (active) with RPMI-8226 leukemia; 7.17% (active) with OVCAR-8 ovarian; -5.89% (active) in the experiment with OVCAR-5 ovarian; 29.8% in the experiment on OVCAR-4 ovarian; -10.1% (active) in the experiment on SK-OV-3 ovarian; 18.9% with IGROV1 ovarian. The growth is 11.8% in the experiment on OVCAR-3 ovarian; -18.9% (active) with HS 578T breast; 89.3% in the experiment with NCI/ADR-RES ovarian; -8.69% (active) in the experiment with T-47D breast; -12.7% (active) in the experiment on BT-549 breast; 17.2% with MDA-MB-435 melanoma. Moreover, the growth is 26.6% in the experiment on SW-620 colon; -12.3% (active) with MCF7 breast; -21.7% (active) in the experiment on HCT-116 colon; -2.45% (active) in the experiment with HCC-2998 colon; -14.7% (active) in the experiment on MDA-MB-468 breast.
Regarding `O=C1Nc2cc(Cl)ccc2/C1=C/c1cccc(OCc2ccc(Br)cc2F)c1`, the growth is -20.1% (active) in the experiment on RPMI-8226 leukemia; -15.8% (active) in the experiment with OVCAR-8 ovarian; 30.2% in the experiment on OVCAR-5 ovarian; 39.1% in the experiment on OVCAR-4 ovarian; 40.7% with SK-OV-3 ovarian; 20.2% in the experiment with IGROV1 ovarian. The growth in the experiment on OVCAR-3 ovarian was -39% (active); with HS 578T breast, -10.1% (active); in the experiment on NCI/ADR-RES ovarian, -35.1% (active); with T-47D breast, 9.72% (active); in the experiment with BT-549 breast it was 10.5%; with MDA-MB-435 melanoma, -64.4% (active). In addition, the growth was 19.5% in the experiment on SW-620 colon; 5.38% (active) in the experiment with MCF7 breast; 1.63% (active) in the experiment on HCT-116 colon; 26% in the experiment on HCC-2998 colon; -9.05% (active) in the experiment with MDA-MB-468 breast.

Source of the values: PubChem BioAssay (NCI).
